Source: PubChem BioAssay (Tox21)
“And” between values parts separate entries of the source, which are not always exact repeats. Equal values may be shown once. Inconclusive results are not listed. A call without a number means that no potency is given here. The source made the active and inactive calls. Unless noted, calls follow the shape of the dose curve; as a rule, active = well fitted curve in the direction sought with a large enough effect in the repeat runs; inconclusive = weak or mixed curves; inactive = no such curve, though single readings can be large; an effect the other way counts as inactive or inconclusive.

Experiments:
[1] = target: Aryl hydrocarbon receptor (Homo sapiens) (UniProt P35869); test: qHTS assay to identify small molecule that activate the aryl hydrocarbon receptor (AhR) signaling pathway (AID 743085); also: nearly all actives have a fitted effect of over 15% in size; also: potency is read from the fitted curve at half-maximal effect;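 as to activation: HG2L7.5c1 human HepG2 liver cells with stably integrated DRE-driven firefly reporter; series mostly up to about 70 µM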
Procedure, shortened: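 Measured in HG2L7.5c1 cells: CellTiter-Fluor signal (30 min incubation, 37C) for viability, then luciferase luminescence (30 min, room temperature). Compound contact time was 24 h at 37C, following a 5 h pre-incubation.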

[2] = qHTS assay to identify small molecule that activate the aryl hydrocarbon receptor (AhR) signaling pathway - cell viability counter screen (AID 743086); also: nearly all actives have a fitted effect of over 45% in size; also: potency is read from the fitted curve at half-maximal effect
Procedure, shortened: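 HepG2-AhR-luc (HG2L7.5c1) cells, 4000/well, were preincubated 5 h at 37C, exposed to compound in qHTS format for 24 hr at 37C, then given CellTiter-Fluor for 30 min; viability was read as fluorescence in the reporter wells.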

[3] = target: Peroxisome proliferator-activated receptor gamma (Homo sapiens) (UniProt P37231); test: qHTS assay to identify small molecule agonists of the peroxisome proliferator-activated receptor gamma (PPARg) signaling pathway (AID 743094; active = well fitted activation curve with a large enough effect in the signal ratio in the repeat runs, not every such curve was filed as active; the % refers to the signal ratio)
Procedure, shortened: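 Cell-based bla reporter, HEK293H background, PPARg-driven UAS. Pre-incubation 5 h, 37C, 5% CO2. Compound 17 h, 37C. Substrate 1 h RT; fluorescence.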

[4] = target: Peroxisome proliferator-activated receptor gamma (Homo sapiens) (UniProt P37231); test: qHTS assay to identify small molecule antagonists of the peroxisome proliferator-activated receptor gamma (PPARg) signaling pathway (AID 743191; calls by dose curve; also: nearly all actives have a fitted effect of over 30% in size; also: potency is read from the fitted curve at half-maximal effect)
Procedure, shortened: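 GeneBLAzer PPARg UAS-bla HEK293H cells carrying a UAS-driven beta-lactamase reporter were plated at 3000 cells/well, preincubated 5 h at 37C, then given compound for 17 h at 37C; LiveBLAzer B/G FRET substrate was read after 1 h at room temperature.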

[5] = qHTS assay to identify small molecule antagonists of the peroxisome proliferator-activated receptor gamma (PPARg) signaling pathway - cell viability counter screen (AID 743194); details: Potency: co-treated with 50 nM rosiglitazone; also: nearly all actives have a fitted effect of over 55% in size
Procedure, shortened: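 PPARg-UAS-bla HEK293H cells were plated, rested 5 h at 37 C, then treated with compounds plus rosiglitazone (50 nM final) for 17 h at 37 C; viability was then read by CellTiter-Glo luminescence after 30 min at room temperature.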

[6] = qHTS assay for small molecule agonists of the antioxidant response element (ARE) signaling pathway (AID 743202; active = well fitted activation curve with a large enough effect in the signal ratio in the repeat runs, not every such curve was filed as active; the % refers to the signal ratio)
Procedure, shortened: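 Steps: seed ARE-bla HepG2 cells (2,000/well); incubate 5 h at 37 C; add compounds by pin tool; incubate 16 h at 37 C; add FRET substrate; read fluorescence after 2 h at RT.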

[7] = qHTS assay for small molecule agonists of the antioxidant response element (ARE) signaling pathway - cell viability counter screen (AID 743203; calls by dose curve; also: nearly all actives have a fitted effect of over 55% in size)
Procedure, shortened: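 Measured in the same wells as the beta-lactamase ARE reporter, this read-out is CellTiter-Glo luminescence from HepG2 ARE-bla cells given compounds for 16 hrs.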

[8] = qHTS assay for small molecule activators of the heat shock response signaling pathway - cell viability counter screen (AID 743209); also: nearly all actives have a fitted effect of over 50% in size
Procedure, shortened: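 Same-well multiplex: after 2.5 h room-temperature incubation with LiveBLAzer B/G substrate and fluorescence reading, CellTiter-Glo reagent was added to HSE-bla HeLa cells that had received compound for 5 h at 37 C; luminescence read after 30 min.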

[9] = qHTS assay for small molecule activators of the heat shock response signaling pathway (AID 743210; active = well fitted activation curve with a large enough effect in the signal ratio in the repeat runs, with a control signal flat, not every such curve was filed as active; the % refers to the signal ratio;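 also: HeLa cells with beta-lactamase reporter driven by heat shock elements; series mostly up to about 63 µM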)
Procedure, shortened: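 Activation of heat shock element-controlled beta-lactamase expression is measured in HeLa cells by LiveBLAzer FRET fluorescence, with compound exposure lasting 5 h at 37 C and substrate loading 2.5 h at room temperature.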

[10] = qHTS assay to identify small molecule agonists of the peroxisome proliferator-activated receptor delta (PPARd) signaling pathway - cell viability counter screen (AID 743211); also: nearly all actives have a fitted effect of over 55% in size; also: potency is read from the fitted curve at half-maximal effect
Procedure, shortened: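 Following 5 h plating at 37 C and 5% CO2, PPARd UAS-bla HEK293H cells took up test compounds for 17 h. Viability was quantified by luminescence 30 min after CellTiter-Glo addition at room temperature.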

[11] = target: Peroxisome proliferator-activated receptor delta (Homo sapiens) (UniProt Q03181); test: qHTS assay to identify small molecule agonists of the peroxisome proliferator-activated receptor delta (PPARd) signaling pathway (AID 743212; calls by dose curve)
Procedure, shortened: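 Cells expressing a UAS-driven beta-lactamase reporter (PPARd-bla HEK293H) were given test compounds after a 5 h settle and kept at 37 C. Reporter activity was then measured as FRET fluorescence using LiveBLAzer B/G substrate.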

[12] = qHTS assay to identify small molecule antagonists of the peroxisome proliferator-activated receptor delta (PPARd) signaling pathway - cell viability counter screen (AID 743213); also: nearly all actives have a fitted effect of over 50% in size; also: potency is read from the fitted curve at half-maximal effect
Procedure, shortened: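 PPARd-bla HEK293H cells (3000/well) got compound plus 300 nM L165041 agonist for 17 h at 37 C. Viability in the same wells came from CellTiter-Glo luminescence after 30 min at room temperature.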

[13] = target: Peroxisome proliferator-activated receptor delta (Homo sapiens) (UniProt Q03181); test: qHTS assay to identify small molecule antagonists of the peroxisome proliferator-activated receptor delta (PPARd) signaling pathway (AID 743215; active = well fitted inhibition curve with a large enough effect in the signal ratio in the repeat runs, not every such curve was filed as active; the % refers to the signal ratio;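 also: cells stimulated with agonist L165041 at 300 nM final during compound exposure; series mostly up to about 62 µM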)
Procedure, shortened: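 Fluorescence from cleaved LiveBLAzer B/G FRET substrate (2 h, room temperature) reports PPARd-driven beta-lactamase in HEK293H UAS-bla cells. Cells had been treated 17 h at 37 C with compound plus 300 nM final L165041.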

[14] = target: Bile acid receptor (Homo sapiens) (UniProt Q96RI1); test: qHTS assay to identify small molecule antagonists of the farnesoid-X-receptor (FXR) signaling pathway (AID 743217; active = well fitted inhibition curve with a large enough effect in the signal ratio in the repeat runs, not every such curve was filed as active; the % refers to the signal ratio; also: potency is read from the fitted curve at half-maximal effect)
Procedure, shortened: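 FRET fluorescence after 2 h room-temperature LiveBLAzer loading gives the readout. Prior step: FXR-bla HEK 293T cells, seeded and incubated 5 h, received test compounds plus 50 uM final CDCA for 16 h at 37 °C.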

[15] = qHTS assay to identify small molecule agonists of the farnesoid-X-receptor (FXR) signaling pathway - cell viability counter screen (AID 743218); also: nearly all actives have a fitted effect of over 45% in size
Procedure, shortened: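 Readout: CellTiter-Glo luminescence, 30 min RT, multiplexed after the FXR-bla FRET reading. HEK 293T FXR-UAS-bla cells received compound 5 h post-plating and were incubated 16 h at 37 C.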

[16] = target: Bile acid receptor (Homo sapiens) (UniProt Q96RI1); test: qHTS assay to identify small molecule agonists of the farnesoid-X-receptor (FXR) signaling pathway (AID 743220; active = well fitted activation curve with a large enough effect in the signal ratio in the repeat runs, not every such curve was filed as active; the % refers to the signal ratio)
Procedure, shortened: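 FXR-UAS-bla HEK 293T cells carrying a UAS-driven beta-lactamase reporter were plated for 5 h at 37C/5% CO2, then exposed to DMSO-dissolved Tox21 10K compounds for 16 h at 37C. A LiveBLAzer B/G FRET substrate was loaded for 2 h at room temperature before fluorescence reading.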

[17] = qHTS assay to identify small molecule antagonists of the farnesoid-X-receptor (FXR) signaling pathway - cell viability counter screen (AID 743221; active = well fitted cell-killing curve with a large enough effect in the repeat runs, not every such curve was filed as active; also: nearly all actives have a fitted effect of over 50% in size)
Procedure, shortened: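 Compound effects on cell number were measured as CellTiter-Glo luminescence in HEK 293T cells expressing FXR-UAS-bla, after 16 h at 37 C with 50 uM CDCA (final).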

[18] = target: Vitamin D3 receptor (Homo sapiens) (UniProt P11473); test: qHTS assay to identify small molecule agonists of the vitamin D receptor (VDR) signaling pathway (AID 743222; calls by dose curve)
Procedure, shortened: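 Following 4 h attachment at 37C, VDR-bla cells (2,000 per well) received DMSO-dissolved compounds or controls. After 16 h incubation, LiveBLAzer B/G FRET substrate was added and fluorescence read 2 h later at room temperature.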

[19] = target: Vitamin D3 receptor (Homo sapiens) (UniProt P11473); test: qHTS assay to identify small molecule antagonists of the vitamin D receptor (VDR) signaling pathway (AID 743223; active = well fitted inhibition curve with a large enough effect in the signal ratio in the repeat runs, not every such curve was filed as active; the % refers to the signal ratio)
Procedure, shortened: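 Beta-lactamase activity in VDR-bla cells is measured by FRET substrate fluorescence (2 h, room temperature) after cells spend 16 h at 37C with test compound and 3 nM final 1alpha,25-dihydroxyvitamin D3.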

[20] = qHTS assay to identify small molecule agonists of the vitamin D receptor (VDR) signaling pathway - cell viability counter screen (AID 743224); also: nearly all actives have a fitted effect of over 50% in size; also: potency is read from the fitted curve at half-maximal effect
Procedure, shortened: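 In parallel with the bla FRET readout, cytotoxicity toward VDR-bla cells after 16 h compound exposure was assessed by CellTiter-Glo, with luminescence recorded after a 30 min room-temperature incubation.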

Vitamin D3 receptor (Homo sapiens), sequence (P11473 whole entry, looked up): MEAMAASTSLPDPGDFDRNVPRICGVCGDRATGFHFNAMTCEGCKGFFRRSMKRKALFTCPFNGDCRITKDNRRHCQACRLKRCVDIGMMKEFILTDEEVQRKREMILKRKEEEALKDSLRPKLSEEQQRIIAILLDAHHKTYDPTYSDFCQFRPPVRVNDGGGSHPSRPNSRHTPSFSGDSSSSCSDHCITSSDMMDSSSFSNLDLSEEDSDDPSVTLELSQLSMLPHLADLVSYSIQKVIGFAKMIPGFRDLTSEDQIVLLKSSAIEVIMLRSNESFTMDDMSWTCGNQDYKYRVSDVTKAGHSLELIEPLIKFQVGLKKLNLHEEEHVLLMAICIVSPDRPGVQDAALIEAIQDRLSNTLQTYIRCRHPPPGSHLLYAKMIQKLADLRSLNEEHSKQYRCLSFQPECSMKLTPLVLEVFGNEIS
Aryl hydrocarbon receptor (Homo sapiens), sequence (P35869 whole entry, looked up): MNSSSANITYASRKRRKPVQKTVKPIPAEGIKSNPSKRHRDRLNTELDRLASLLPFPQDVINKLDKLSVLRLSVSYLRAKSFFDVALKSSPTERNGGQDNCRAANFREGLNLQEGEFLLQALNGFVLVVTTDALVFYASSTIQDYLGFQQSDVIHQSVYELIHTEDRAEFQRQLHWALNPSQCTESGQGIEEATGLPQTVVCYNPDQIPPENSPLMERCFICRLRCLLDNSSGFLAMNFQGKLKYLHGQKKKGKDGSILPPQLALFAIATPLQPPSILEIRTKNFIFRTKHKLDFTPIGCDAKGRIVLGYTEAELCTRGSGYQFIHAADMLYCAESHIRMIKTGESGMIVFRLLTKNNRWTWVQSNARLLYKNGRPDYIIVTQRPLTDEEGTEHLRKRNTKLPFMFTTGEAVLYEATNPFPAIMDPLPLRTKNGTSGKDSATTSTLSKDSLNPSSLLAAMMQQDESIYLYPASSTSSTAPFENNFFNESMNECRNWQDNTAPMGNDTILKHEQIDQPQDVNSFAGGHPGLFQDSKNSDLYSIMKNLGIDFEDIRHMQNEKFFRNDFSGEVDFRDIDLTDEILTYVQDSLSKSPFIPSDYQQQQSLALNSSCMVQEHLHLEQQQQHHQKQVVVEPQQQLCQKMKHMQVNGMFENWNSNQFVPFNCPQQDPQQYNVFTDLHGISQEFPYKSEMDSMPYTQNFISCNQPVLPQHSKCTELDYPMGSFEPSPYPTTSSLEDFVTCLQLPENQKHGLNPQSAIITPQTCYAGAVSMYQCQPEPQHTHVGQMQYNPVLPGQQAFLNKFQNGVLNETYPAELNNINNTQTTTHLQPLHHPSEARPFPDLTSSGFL
Peroxisome proliferator-activated receptor gamma (Homo sapiens), sequence (P37231 whole entry, looked up): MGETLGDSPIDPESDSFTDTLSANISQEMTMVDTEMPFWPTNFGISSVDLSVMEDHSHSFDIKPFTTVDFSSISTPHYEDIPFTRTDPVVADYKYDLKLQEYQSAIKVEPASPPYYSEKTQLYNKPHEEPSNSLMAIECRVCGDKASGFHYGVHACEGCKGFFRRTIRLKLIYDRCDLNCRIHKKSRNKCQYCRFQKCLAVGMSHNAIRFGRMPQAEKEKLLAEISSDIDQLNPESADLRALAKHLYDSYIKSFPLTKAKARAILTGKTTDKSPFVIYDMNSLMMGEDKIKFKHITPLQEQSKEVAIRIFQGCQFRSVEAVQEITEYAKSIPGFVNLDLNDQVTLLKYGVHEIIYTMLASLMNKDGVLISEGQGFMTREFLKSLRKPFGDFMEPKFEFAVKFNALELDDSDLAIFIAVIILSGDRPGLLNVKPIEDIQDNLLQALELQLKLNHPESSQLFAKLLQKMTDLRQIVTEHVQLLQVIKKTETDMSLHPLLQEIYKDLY
Peroxisome proliferator-activated receptor delta (Homo sapiens), sequence (Q03181 whole entry, looked up): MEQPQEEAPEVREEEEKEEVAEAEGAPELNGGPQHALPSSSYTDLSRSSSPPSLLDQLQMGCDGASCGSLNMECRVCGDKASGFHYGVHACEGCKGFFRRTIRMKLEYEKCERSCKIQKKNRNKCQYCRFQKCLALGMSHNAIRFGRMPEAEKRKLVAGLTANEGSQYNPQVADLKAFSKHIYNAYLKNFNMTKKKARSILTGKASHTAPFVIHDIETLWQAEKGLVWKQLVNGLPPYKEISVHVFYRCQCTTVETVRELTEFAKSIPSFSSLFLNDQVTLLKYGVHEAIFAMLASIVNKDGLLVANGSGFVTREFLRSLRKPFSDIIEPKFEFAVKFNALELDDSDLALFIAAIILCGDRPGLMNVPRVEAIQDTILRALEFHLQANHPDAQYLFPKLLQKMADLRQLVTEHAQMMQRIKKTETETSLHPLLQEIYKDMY
Bile acid receptor (Homo sapiens), sequence (Q96RI1 whole entry, looked up): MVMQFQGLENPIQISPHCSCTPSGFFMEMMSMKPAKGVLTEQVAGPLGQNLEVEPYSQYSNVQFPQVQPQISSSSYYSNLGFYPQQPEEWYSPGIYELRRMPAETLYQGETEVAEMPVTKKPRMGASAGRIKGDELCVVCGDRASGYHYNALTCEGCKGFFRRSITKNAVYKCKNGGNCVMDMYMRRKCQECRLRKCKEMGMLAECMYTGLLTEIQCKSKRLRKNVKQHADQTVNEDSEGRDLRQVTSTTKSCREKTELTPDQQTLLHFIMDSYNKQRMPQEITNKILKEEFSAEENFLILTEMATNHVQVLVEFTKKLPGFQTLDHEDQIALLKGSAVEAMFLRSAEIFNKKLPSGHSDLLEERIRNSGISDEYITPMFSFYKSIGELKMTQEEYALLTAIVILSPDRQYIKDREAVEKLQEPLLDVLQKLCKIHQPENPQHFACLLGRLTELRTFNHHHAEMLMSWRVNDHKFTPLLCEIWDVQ

SMILES | Potency [1] | Potency [2] | Potency [3] | Potency [4] | Potency [5] | Potency [6] | Potency [7] | Potency [8] | Potency [9] | Potency [10] | outcome [11] | Potency [12] | Potency [13] | Potency [14] | Potency [15] | outcome [16] | Potency [17] | outcome [18] | Potency [19] | Potency [20]
Cc1ccc(N)c(C)c1 | inactive | inactive | inactive | inactive | inactive | inactive | inactive | inactive | inactive | inactive | inactive | inactive | inactive | inactive | inactive | inactive | inactive | inactive | inactive | –
CC(C)c1ccc(OP(=O)(Oc2ccc(C(C)C)cc2)Oc2ccc(C(C)C)cc2)cc1 | inactive | inactive | inactive | 38.9 µM (active) | inactive | inactive | inactive | inactive | inactive | 27.7 µM (active) and 43.7 µM (active) and 27.5 µM (active) | – | 4.89 µM (active) | – | 22 µM (active) | – | inactive | – | inactive | inactive | inactive
OCC1CO1 (stereo not given) | inactive | inactive | inactive | inactive | inactive | inactive | inactive | inactive | inactive | inactive | – | inactive | inactive | inactive | inactive | inactive | inactive | inactive | inactive | inactive
CCOP(=O)(O)C(N)=O | inactive | inactive | inactive | inactive | inactive | inactive | inactive | inactive | inactive | inactive | inactive | inactive | inactive | inactive | inactive | inactive | inactive | inactive | inactive | inactive
C[Si](Cn1cncn1)(c1ccc(F)cc1)c1ccc(F)cc1 | inactive | 28.2 µM (active) | inactive | inactive | inactive | inactive | inactive | inactive | inactive | inactive | – | 38.9 µM (active) | – | – | – | inactive | – | – | – | 12.7 µM (active)
CCOC(=O)C1OC1(C)c1ccccc1 (stereo not given) | inactive | inactive | inactive | inactive | inactive | inactive | inactive | inactive | inactive | inactive | – | inactive | – | – | inactive | – | inactive | – | – | –
CC(C)c1ccc(NC(=O)N(C)C)cc1 | 68.5 µM (active) | inactive | inactive | inactive | inactive | inactive | inactive | inactive | inactive | inactive | inactive | inactive | – | – | inactive | – | inactive | inactive | inactive | inactive
CC(C)(C)N(NC(=O)c1ccc(Cl)cc1)C(=O)c1ccccc1 | inactive | 17.1 µM (active) | inactive | inactive | inactive | inactive | inactive | inactive | inactive | inactive | – | inactive | inactive | inactive | inactive | – | inactive | inactive | inactive | inactive
OCCCl | inactive | inactive | inactive | inactive | inactive | inactive | inactive | inactive | inactive | inactive | inactive | inactive | – | inactive | inactive | inactive | inactive | inactive | inactive | inactive
CN1CC[C@]23c4c5ccc(O)c4O[C@H]2[C@@H](O)C=C[C@H]3[C@H]1C5 | inactive | inactive | inactive | inactive | inactive | inactive | inactive | inactive | – | inactive | – | inactive | – | – | inactive | – | inactive | inactive | inactive | inactive
O=CC=O | inactive | inactive | inactive | inactive | inactive | inactive | inactive | inactive | inactive | inactive | inactive | inactive | inactive | – | inactive | – | inactive | – | – | inactive
CCc1cnc(C2=NC(C)(C(C)C)C(=O)N2)c(C(=O)O)c1 (stereo not given) | inactive | inactive | inactive | inactive | inactive | inactive | inactive | inactive | inactive | inactive | inactive | inactive | inactive | – | inactive | – | inactive | inactive | inactive | inactive
CCCCCBr | inactive | inactive | inactive | inactive | inactive | inactive | inactive | inactive | inactive | inactive | inactive | – | inactive | – | inactive | – | inactive | inactive | inactive | inactive
CCOC(=O)c1cncn1C(C)c1ccccc1 (stereo not given) | inactive | inactive | inactive | inactive | inactive | inactive | inactive | inactive | inactive | inactive | inactive | inactive | inactive | – | inactive | – | inactive | – | – | –
CCOP(=S)(S)OCC | inactive | inactive | inactive | inactive | inactive | inactive | inactive | inactive | inactive | inactive | – | inactive | – | inactive | inactive | inactive | inactive | inactive | inactive | inactive
CCCCCl | inactive | inactive | inactive | inactive | inactive | inactive | inactive | inactive | inactive | inactive | inactive | inactive | inactive | inactive | inactive | inactive | – | inactive | – | –
Cc1ccccc1 | inactive | inactive | inactive | inactive | inactive | inactive | inactive | inactive | inactive | inactive | – | inactive | – | – | inactive | – | inactive | inactive | inactive | –
